Laboratory results published in PubChem BioAssay (EPA / NIEHS).
Activity calls are given as the source filed them. Rule for the calls: active = hit-call score of the fitted dose curve at least 0.9, where 1 is the maximum; inactive = score below 0.9.

Key:
[1] = ATG_CRE_CIS: Attagene CIS-FACTORIAL HepG2 Assay for human cAMP Responsive Element (CRE) binding protein 3 (AID 2282926); details: HepG2 CRE cis-reporter, Attagene multiplexed mRNA; actives raise or lower the signal
In short: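 Liver-derived HepG2, transfected with a CRE-containing reporter panel, exposed 24 h; transcript levels sized and quantified by capillary electrophoresis of labelled amplicons; signal changes either way referenced to vehicle.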

[2] = target: CCAAT/enhancer-binding protein beta (Homo sapiens) (UniProt P17676); experiment: ATG_C_EBP_CIS: Attagene CIS-FACTORIAL HepG2 Assay for human CCAAT/Enhancer Binding Protein (C/EBP) beta (AID 2282927); details: HepG2 Attagene cis-factorial transcription factor reporter; actives raise or lower the signal
In short: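 Changes in reporter mRNA, rather than exogenous chimeric receptor activity, reflect native C/EBP signalling in transfected HepG2 cells dosed for 24 h; transcripts are detected by RT-PCR and capillary electrophoresis.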

[3] = ATG_CMV_CIS: Attagene CIS-FACTORIAL HepG2 Assay for human CMV (Internal Marker) (AID 2282928); details: HepG2 CMV promoter reporter, transcription factor profiling; actives raise or lower the signal;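 note: endpoint acts as a background internal control marker rather than a target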
In short: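 Readout: fluorescent reporter cDNA fragments separated by capillary electrophoresis after RT-PCR and HpaI cut. Cells: HepG2 carrying transfected cis-promoter reporter constructs, dosed 24 h. Endpoint serves as background internal-marker control, fit bidirectionally versus DMSO.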

[4] = ATG_DR4_LXR_CIS: Attagene CIS-FACTORIAL HepG2 Assay for human Liver X Receptor (LXR), DR4 submotif (AID 2282929); details: HepG2 Attagene DR4 cis-reporter, mRNA transcription; actives raise or lower the signal
In short: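 After transient transfection with multiplexed cis-promoter reporter units, HepG2 cells received test chemicals for 24 h. Reporter mRNA induction, detected by fluorescence after RT-PCR and capillary electrophoresis, was scored relative to DMSO.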

[5] = target: Aryl hydrocarbon receptor (Homo sapiens) (UniProt P35869); experiment: ATG_Ahr_CIS: Attagene CIS-FACTORIAL HepG2 Assay for human Aryl Hydrocarbon Receptor (Ahr) (AID 2282930); details: HepG2 AhR cis-factorial reporter transcription; actives raise or lower the signal
In short: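 HepG2, transient MRTU (cis) transfection, 24 h exposure. RNA → cDNA → PCR → 6-FAM primer extension → HpaI 2 h 37 C → CE. Fit: bidirectional, DMSO baseline.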

[6] = ATG_AP_1_CIS: Attagene CIS-FACTORIAL HepG2 Assay for human Activator Protein 1 (AP-1) (AID 2282931); details: HepG2 Attagene cis-factorial AP-1 reporter mRNA; actives raise or lower the signal
In short: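 After 24 h incubation with test chemical, RNA from transfected HepG2 cells was reverse-transcribed, amplified, fluorescently labelled and digested before capillary electrophoresis. Reporters were driven by cis-regulatory promoters; activity fitted bidirectionally versus DMSO.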

[7] = ATG_AP_2_CIS: Attagene CIS-FACTORIAL HepG2 Assay for human Activator Protein 2 (AP-2) (AID 2282932); details: HepG2 AP-2 cis-reporter, Attagene transcription factor profiling; actives raise or lower the signal
In short: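 Endogenous transcription factor activity is reported through transfected multiplex reporter constructs in HepG2, after 24 h of compound exposure. Transcripts were quantified by RT-PCR and capillary electrophoresis of fluorescent fragments. Bidirectional fit against DMSO.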

[8] = ATG_BRE_CIS: Attagene CIS-FACTORIAL HepG2 Assay for human Bone Morphogenetic Protein (BMP) Response Element (BRE) (AID 2282933); details: HepG2 BMP response element reporter, Attagene transcription factor profiling; actives raise or lower the signal
In short: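 HepG2 cells transiently transfected with CIS reporter units (endogenous TF activity, BMP response element), dosed 24 h. Reporter mRNA quantified by RT-PCR, fluorescent labelling and capillary electrophoresis; bidirectional fit vs DMSO baseline.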

[9] = target: Retinoic acid receptor alpha (Homo sapiens) (UniProt P10276); experiment: ATG_DR5_RAR_CIS: Attagene CIS-FACTORIAL HepG2 Assay for human Retinoic Acid Receptor Alpha (RARE), DR5 submotif (AID 2282934); details: HepG2 Attagene cis-factorial RARE DR5 reporter, mRNA; actives raise or lower the signal;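 for AC50: reporter responds to endogenous RAR alpha beta and gamma in HepG2 not RARA alone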
In short: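 HepG2, transient cis-reporter transfection, 24 h exposure. mRNA readout: RT-PCR, FAM label, HpaI cut, capillary electrophoresis. DMSO baseline, gain/loss fitting.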

[10] = target: Transcription factor E2F1 (Homo sapiens) (UniProt Q01094); experiment: ATG_E2F_CIS: Attagene CIS-FACTORIAL HepG2 Assay for human E2F Transcription Factor 1 (AID 2282935); details: HepG2 Attagene cis-reporter, E2F reporter RNA transcripts; actives raise or lower the signal
In short: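 Gain or loss of reporter transcript, fitted against DMSO, reflects E2F1-driven transcription. Transiently transfected HepG2 dosed 24 h before RNA isolation. Quantified by fluorescent RT-PCR products separated by capillary electrophoresis.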

[11] = ATG_E_Box_CIS: Attagene CIS-FACTORIAL HepG2 Assay for human Enhancer Box (E-box) (AID 2282936); details: HepG2 E-box cis-reporter transcription, actives raise or lower the signal
In short: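 E-box-driven reporter transcripts measured in transiently transfected HepG2 after 24 h exposure: RNA reverse-transcribed, PCR-amplified, fluorescently labelled, digested and resolved by capillary electrophoresis. Gain or loss relative to DMSO.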

[12] = ATG_M_61_CIS: Attagene CIS-FACTORIAL HepG2 Assay for M61 Transcription Factor (Internal Marker) (AID 2282937); details: HepG2 Attagene CIS-FACTORIAL M61 internal marker reporter; actives raise or lower the signal
In short: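 Using transiently transfected HepG2 liver cells, reporter transcript levels were assessed 24 h post-dosing by RT-PCR and capillary electrophoresis. Changes in either direction were fitted relative to DMSO controls.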

[13] = ATG_EGR_CIS: Attagene CIS-FACTORIAL HepG2 Assay for human Early Growth Response 1 (EGR1) (AID 2282938); details: HepG2 Attagene CIS-FACTORIAL EGR reporter mRNA; actives raise or lower the signal
In short: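 Fluorescent capillary-electrophoresis signal of reporter cDNA fragments serves as read-out. HepG2 cells bear transiently transfected cis-promoter reporter units and are exposed 24 h; gain- or loss-of-signal is fitted against DMSO.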

[14] = ATG_M_19_CIS: Attagene CIS-FACTORIAL HepG2 Assay for M19 Transcription Factor (Internal Marker) (AID 2282939); details: HepG2 Attagene CIS-FACTORIAL M19 internal marker reporter; actives raise or lower the signal
In short: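 HepG2 cells transiently transfected with cis-regulated multiplexed reporter units, dosed 24 h. Reporter mRNA quantified by RT-PCR and capillary electrophoresis; internal background marker fitted bidirectionally versus DMSO.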

[15] = ATG_ERE_CIS: Attagene CIS-FACTORIAL HepG2 Assay for Estrogen Response Element (ERE) (AID 2282940); details: HepG2 ERE cis-reporter, Attagene RNA transcript; actives raise or lower the signal
In short: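 HepG2 cells transiently transfected with multiplexed cis-element reporter units, measuring endogenous transcription factor activity; ERE reporter mRNA quantified after 24 h exposure by RT-PCR, fluorescent labelling, HpaI digestion and capillary electrophoresis. Bidirectional change versus DMSO.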

[16] = ATG_Ets_CIS: Attagene CIS-FACTORIAL HepG2 Assay for human Erythroblast Transformation Specific (ETS) (AID 2282941); details: HepG2 ETS cis-reporter transcription, actives raise or lower the signal
In short: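 RT-PCR/capillary electrophoresis fluorescence read-out of reporter mRNA; HepG2 transient multi-reporter transfection; 24 h compound exposure; gain or loss of signal fitted bidirectionally relative to DMSO.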

[17] = ATG_FoxO_CIS: Attagene CIS-FACTORIAL HepG2 Assay for human Forkhead box O (FoxO) (AID 2282943); details: HepG2 Attagene cis-reporter, FoxO element, mRNA; actives raise or lower the signal
In short: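 Human hepatoma HepG2 cells carry transiently introduced reporter transcription units controlled by cis promoter elements. Chemical treatment lasted 24 h, and mRNA signal was compared with DMSO.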

[18] = ATG_GATA_CIS: Attagene CIS-FACTORIAL HepG2 Assay for human GATA Binding Protein (AID 2282944); details: HepG2 GATA cis-element reporter, Attagene multiplex mRNA; actives raise or lower the signal
In short: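 HepG2 cells transiently transfected with multiplexed cis-element reporter units measure endogenous GATA activity; after 24 h compound exposure, reporter mRNA quantified by RT-PCR and capillary electrophoresis. Changes fitted in both directions vs DMSO.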

[19] = target: Hepatocyte nuclear factor 3-beta (Homo sapiens) (UniProt Q9Y261); experiment: ATG_FoxA2_CIS: Attagene CIS-FACTORIAL HepG2 Assay for human Forkhead box A2 (FOXA2) (AID 2282942); details: HepG2 cis-reporter transcription factor activity, 24 h; actives raise or lower the signal
In short: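 Fluorescence signal of reporter cDNA fragments, separated by capillary electrophoresis, reflects endogenous transcription factor activity in transfected HepG2 after 24 h. Both increases and decreases fitted against DMSO.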

Measured: AC50

CCAAT/enhancer-binding protein beta (Homo sapiens), sequence (P17676 whole entry, looked up): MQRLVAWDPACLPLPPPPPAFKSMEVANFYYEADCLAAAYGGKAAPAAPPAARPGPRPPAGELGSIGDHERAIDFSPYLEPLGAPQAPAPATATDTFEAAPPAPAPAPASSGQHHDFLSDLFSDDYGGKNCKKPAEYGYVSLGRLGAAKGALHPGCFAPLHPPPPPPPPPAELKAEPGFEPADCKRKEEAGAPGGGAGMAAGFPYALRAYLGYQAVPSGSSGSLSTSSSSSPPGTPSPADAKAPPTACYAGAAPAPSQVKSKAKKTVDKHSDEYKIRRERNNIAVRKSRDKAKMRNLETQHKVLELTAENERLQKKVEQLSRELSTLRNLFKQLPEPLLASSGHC
Transcription factor E2F1 (Homo sapiens), sequence (Q01094 whole entry, looked up): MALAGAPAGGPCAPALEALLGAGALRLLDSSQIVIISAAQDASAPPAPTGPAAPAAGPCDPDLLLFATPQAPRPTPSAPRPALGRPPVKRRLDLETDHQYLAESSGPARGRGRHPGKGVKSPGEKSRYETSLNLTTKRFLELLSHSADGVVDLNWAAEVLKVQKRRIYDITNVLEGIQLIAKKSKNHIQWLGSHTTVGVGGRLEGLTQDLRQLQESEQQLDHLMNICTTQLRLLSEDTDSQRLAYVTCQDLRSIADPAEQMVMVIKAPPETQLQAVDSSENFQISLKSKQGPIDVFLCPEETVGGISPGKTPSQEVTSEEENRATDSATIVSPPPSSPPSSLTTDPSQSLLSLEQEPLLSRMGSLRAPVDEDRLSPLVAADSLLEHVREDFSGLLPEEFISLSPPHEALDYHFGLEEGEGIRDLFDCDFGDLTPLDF
Hepatocyte nuclear factor 3-beta (Homo sapiens), sequence (Q9Y261 whole entry, looked up, the tested form may be a part): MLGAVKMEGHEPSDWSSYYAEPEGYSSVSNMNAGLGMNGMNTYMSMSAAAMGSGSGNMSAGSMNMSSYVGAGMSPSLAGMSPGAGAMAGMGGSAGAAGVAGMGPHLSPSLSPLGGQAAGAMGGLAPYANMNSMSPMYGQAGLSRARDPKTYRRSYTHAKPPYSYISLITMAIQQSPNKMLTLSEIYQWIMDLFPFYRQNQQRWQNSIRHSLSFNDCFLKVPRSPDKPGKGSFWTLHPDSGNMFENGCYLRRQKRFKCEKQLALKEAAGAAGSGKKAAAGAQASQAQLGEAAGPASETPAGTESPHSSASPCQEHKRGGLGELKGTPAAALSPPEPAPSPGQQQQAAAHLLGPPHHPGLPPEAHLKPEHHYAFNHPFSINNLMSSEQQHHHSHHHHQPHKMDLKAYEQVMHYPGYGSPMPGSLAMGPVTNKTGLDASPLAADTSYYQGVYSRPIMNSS
Retinoic acid receptor alpha (Homo sapiens), sequence (P10276 whole entry, looked up): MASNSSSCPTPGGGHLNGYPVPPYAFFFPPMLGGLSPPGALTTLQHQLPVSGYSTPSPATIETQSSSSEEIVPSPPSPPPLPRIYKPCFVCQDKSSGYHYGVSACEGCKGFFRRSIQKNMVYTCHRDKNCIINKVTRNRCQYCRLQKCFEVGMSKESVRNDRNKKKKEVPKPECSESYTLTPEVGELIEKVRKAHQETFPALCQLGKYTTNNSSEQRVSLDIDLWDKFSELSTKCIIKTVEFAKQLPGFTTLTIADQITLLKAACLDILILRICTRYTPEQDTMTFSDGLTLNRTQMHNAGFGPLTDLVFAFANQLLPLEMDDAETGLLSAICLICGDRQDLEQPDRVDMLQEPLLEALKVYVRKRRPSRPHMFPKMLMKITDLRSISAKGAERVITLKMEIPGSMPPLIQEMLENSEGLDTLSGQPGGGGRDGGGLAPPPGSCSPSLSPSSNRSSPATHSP
Aryl hydrocarbon receptor (Homo sapiens), sequence (P35869 whole entry, looked up): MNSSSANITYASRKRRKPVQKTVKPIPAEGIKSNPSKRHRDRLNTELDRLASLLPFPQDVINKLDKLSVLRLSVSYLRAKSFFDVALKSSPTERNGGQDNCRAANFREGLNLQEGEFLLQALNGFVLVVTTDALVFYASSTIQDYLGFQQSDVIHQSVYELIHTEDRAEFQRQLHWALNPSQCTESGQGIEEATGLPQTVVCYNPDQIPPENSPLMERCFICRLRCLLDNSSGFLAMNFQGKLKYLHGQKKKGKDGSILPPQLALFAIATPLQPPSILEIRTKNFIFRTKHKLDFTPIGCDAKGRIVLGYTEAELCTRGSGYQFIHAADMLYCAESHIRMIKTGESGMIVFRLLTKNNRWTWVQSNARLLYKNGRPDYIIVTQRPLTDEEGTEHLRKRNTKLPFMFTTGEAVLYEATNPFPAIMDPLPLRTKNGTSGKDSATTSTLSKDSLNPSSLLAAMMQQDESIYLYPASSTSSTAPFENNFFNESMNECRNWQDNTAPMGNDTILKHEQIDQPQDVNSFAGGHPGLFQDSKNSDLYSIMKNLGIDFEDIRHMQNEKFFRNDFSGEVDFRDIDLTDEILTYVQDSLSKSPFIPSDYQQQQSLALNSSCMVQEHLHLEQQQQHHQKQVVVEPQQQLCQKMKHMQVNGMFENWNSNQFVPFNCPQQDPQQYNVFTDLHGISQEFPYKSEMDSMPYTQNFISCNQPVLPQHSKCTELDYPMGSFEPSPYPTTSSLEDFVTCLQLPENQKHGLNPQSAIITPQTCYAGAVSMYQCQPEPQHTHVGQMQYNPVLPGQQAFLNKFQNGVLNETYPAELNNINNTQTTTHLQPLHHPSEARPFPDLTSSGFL

C=CCc1cc(S(=O)(=O)c2ccc(O)c(CC=C)c2)ccc1O
active: [3] 27.9 µM | [4] 20.4 µM | [6] 23.2 µM | [8] 22.1 µM | [11] 55.6 µM | [13] 45.8 µM | [15] 1.12 µM
not listed: [19]
inactive: all other assays above

COCc1nnc(-c2ccc[n+]([O-])c2)n1-c1c(Cl)c(Cl)cc2[nH]c(=O)c(=O)[nH]c12
not listed: [17] | [19]
inactive: all other assays above

Cc1nccn1-c1ccc(Sc2cccc(C3(C(N)=O)CCOCC3)c2)cc1
active: [1] 1.67 µM | [2] 1.94 µM | [3] 0.93 µM | [7] 8.08 µM | [9] 1.83 µM | [16] 4.05 µM | [17] 3.15 µM
not listed: [13]
inactive: all other assays above

O=S(=O)(O)CCC(F)(F)C(F)(F)C(F)(F)C(F)(F)C(F)(F)C(F)(F)F
not listed: [17]
inactive: all other assays above

O=C(O)c1cccc(C(=O)O)c1
not listed: [19]
inactive: all other assays above

FC(F)(F)COC(OCC(F)(F)F)OCC(F)(F)F
not listed: [17]
inactive: all other assays above

NC(=O)N1c2ccccc2C=Cc2ccccc21
active: [15] 49.9 µM
not listed: [13] | [17]
inactive: all other assays above
